Activity calls are given as the source filed them. Calls come from the whole dose curve; as a rule, active = well fitted curve in the direction sought with a large enough effect; inconclusive = small, poorly fitted or top-dose-only effect, or another doubt; inactive = no such curve, though single readings can be large or run the other way.

For this assay, the target named is Alpha-galactosidase (Coffea arabica) (UniProt Q42656). As to the kind of experiment: Counterscreen for Glucocerebrosidase Inhibitors: qHTS Assay for Coffee Bean alpha-Galactosidase at pH 4.5 (AID 957). Particulars: purified coffee bean alpha-galactosidase, fluorogenic substrate; series mostly up to 76.9 µM. A digest of the protocol: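 Quantitative HTS of compounds (0.7 nM to 77 uM) against coffee bean alpha-galactosidase at pH 4.5, measuring 4-methylumbelliferone fluorescence released from 80 uM substrate.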
Alpha-galactosidase (Coffea arabica), sequence (Q42656 whole entry, looked up): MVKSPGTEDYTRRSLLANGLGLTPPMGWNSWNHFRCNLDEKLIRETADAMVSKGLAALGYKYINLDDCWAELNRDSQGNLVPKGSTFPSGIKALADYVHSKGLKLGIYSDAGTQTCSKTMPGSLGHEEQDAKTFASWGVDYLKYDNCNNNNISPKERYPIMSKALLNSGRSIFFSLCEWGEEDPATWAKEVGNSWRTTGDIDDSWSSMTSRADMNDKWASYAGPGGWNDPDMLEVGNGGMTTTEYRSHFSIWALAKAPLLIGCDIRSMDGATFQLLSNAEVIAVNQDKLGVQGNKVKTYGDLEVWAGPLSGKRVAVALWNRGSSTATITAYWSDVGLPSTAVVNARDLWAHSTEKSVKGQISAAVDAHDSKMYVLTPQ
Take `O=c1c(-c2ccc(O)cc2)coc2cc(O)cc(O)c12`: the result was inactive.

Regarding `CC(C)NNC(=O)c1ccncc1`, the call was inactive.

As to `O=C(CCCN1CCC2(CC1)C(=O)NCN2c1ccccc1)c1ccc(F)cc1`, the compound was classed as inactive.

Consider `O=c1[nH]cnc2[nH]ncc12`, for which the compound was called inactive.

With `C[N+](C)(C)CCOC(N)=O`, the compound was called inactive.

As for `CCN(CC)CCNC(=O)c1ccc(N)cc1`, the compound was classed as inactive.

As for `O=c1[nH]c(=O)n([C@H]2C[C@H](O)[C@@H](CO)O2)cc1Br`, the result was inactive.

As for `CNC[C@H](O)c1cccc(O)c1`, the compound was called inactive.

Consider `CN1CCN(CC(=O)N2c3ccccc3C(=O)Nc3cccnc32)CC1`, for which the compound was classed as inactive.

`CC(=O)OCC(=O)[C@@]1(O)CC[C@H]2[C@@H]3CCC4=CC(=O)CC[C@]4(C)[C@H]3C(=O)C[C@@]21C`: the result was inactive.

As to `CN1C(C(=O)Nc2ccccn2)=C(O)c2ccccc2S1(=O)=O`, the compound was classed as inactive.

Regarding `Nc1nc2ccc(OC(F)(F)F)cc2s1`, the compound was classed as inactive.

Take `C1COC(NC(C2CC2)C2CC2)=N1`: the compound was called inactive.

With `N[C@@H](COP(=O)(O)O)C(=O)O`, the call was inactive.

`CN1CCN(CCC=C2c3ccccc3Sc3ccc(S(=O)(=O)N(C)C)cc32)CC1`: the call was inactive.

Regarding `CN=C(NC#N)NCCSCc1nc[nH]c1C`, the compound was classed as inactive.

For `FC(F)(F)c1ccccc1-n1ccnc1`, the outcome was inactive.

Consider `CC(C)(C)NC[C@H](O)COc1nsnc1N1CCOCC1`, for which the result was inactive.

Take `CCO/C([O-])=N/c1c[n+](N2CCOCC2)no1`: the result was inactive.

For `CC(=O)O[C@H]1C(=O)[C@@]2(C)[C@H]([C@H](OC(=O)c3ccccc3)[C@]3(O)C[C@H](OC(=O)[C@H](O)[C@@H](NC(=O)c4ccccc4)c4ccccc4)C(C)=C1C3(C)C)[C@]1(OC(C)=O)CO[C@@H]1C[C@@H]2O`, the compound was called inactive.

As for `CN1C(C)(C)CCCC1(C)C`, the compound was called inactive.

Take `COc1ccc(C2CNC(=O)C2)cc1OC1CCCC1` (stereo not given): the result was inactive.

Take `COc1cc(NS(C)(=O)=O)ccc1Nc1c2ccccc2nc2ccccc12`: the result was inactive.

`O=C(O)CCCCCCCC(=O)O`: the result was inactive.

For `NC(=O)c1cnccn1`, the compound was classed as inactive.

In the case of `NCCCCCC(=O)O`, the result was inactive.

`CC(=O)N1CCN(c2ccc(OC[C@H]3CO[C@](Cn4ccnc4)(c4ccc(Cl)cc4Cl)O3)cc2)CC1`: the result was inactive.

As to `COc1ccc2[nH]cc(CCNC(C)=O)c2c1`, the compound was called inactive.

For `NCCCNCCSP(=O)(O)O`, the compound was called inactive.

On to `NC(=O)N1c2ccccc2C=Cc2ccccc21`, for which the outcome was inactive.

These data come from PubChem BioAssay (NCATS).
